57 molecules from PubChem BioAssay AID588814 (The Scripps Research Institute Molecular Screening Center, 2011) can be followed below.

The structures appear in SMILES notation. Hit rate of the full screen: of about 360,000 compounds, about 1,200 (0.33%) were called active.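 The calls were made as follows: active = activation above the run's mean compound activation plus 3 SD (cut at about 16% in these data); inactive = the rest.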 The entries come from a sample that favours actives as a whole.

For the test, the target named is Muscarinic acetylcholine receptor M1 (Homo sapiens) (UniProt P11229). Nature of the test: CHRM1 activation via calcium signal – Fluo-8 calcium fluorescence, CHO-K1 cells, HTS, primary screen (AID 588814).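 Also: peak over basal fluorescence ratio within a 140 s kinetic read after compound addition.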 As to conditions: CHO-K1 hM1, Fluo-8 calcium fluorescence, agonist mode; at 3 µM; hits give high values; 0% DMSO, 100% acetylcholine EC100.
Chain of Muscarinic acetylcholine receptor M1 (Homo sapiens) (P11229 whole entry, looked up): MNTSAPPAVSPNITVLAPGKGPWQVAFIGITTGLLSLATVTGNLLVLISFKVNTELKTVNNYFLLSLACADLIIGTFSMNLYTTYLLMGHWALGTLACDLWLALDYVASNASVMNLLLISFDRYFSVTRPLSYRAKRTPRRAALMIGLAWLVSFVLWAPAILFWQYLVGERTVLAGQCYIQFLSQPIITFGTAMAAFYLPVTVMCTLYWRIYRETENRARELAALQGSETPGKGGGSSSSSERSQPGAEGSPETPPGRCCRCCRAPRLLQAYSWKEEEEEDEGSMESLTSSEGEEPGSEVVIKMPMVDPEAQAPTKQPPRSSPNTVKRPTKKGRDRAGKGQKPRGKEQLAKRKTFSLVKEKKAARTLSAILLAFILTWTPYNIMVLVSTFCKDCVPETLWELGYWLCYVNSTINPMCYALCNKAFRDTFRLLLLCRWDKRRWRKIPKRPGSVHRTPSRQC
Take `O=C(COC(=O)c1ccc(Cl)nc1)NCc1ccc2c(c1)OCO2`: the activation was -4.12% (inactive).

Take `Cc1ccc(N2C(=O)C3C4C=CC(CC4)C3C2=O)cc1Cl` (configuration not stated): the activation is -1.43% (inactive).

For `Cc1onc(-c2ccccc2)c1C(=O)N1CCN(S(=O)(=O)c2ccccc2C(F)(F)F)CC1`, the activation was -3.88% (inactive).

On to `CCOc1ccc(NS(=O)(=O)c2ccc(C(=O)NC3CCN(Cc4ccccc4)CC3)cc2)cc1`, for which the activation is -4.76% (inactive).

For `O=S(=O)(Nc1ccc(Cl)cn1)c1cnc(Cl)c(Br)c1`, the activation was -0.28% (inactive).

For `COc1ccc(C(c2nnnn2C2CCCC2)N2CCN(C/C=C/c3ccccc3)CC2)cc1` (configuration not stated), the activation is -7.67% (inactive).

Consider `COc1ccc(C(=O)/C=C/Nc2ccccn2)cc1`, for which the activation is 55% (active).

Regarding `CCc1nc2c(OCCOc3ccccc3)cccn2c1N(C=O)Cc1ccc(OC)cc1`, the activation was -6.89% (inactive).

As to `CCN1/C(=C\c2ccc3ccccc3[n+]2CC)Sc2cc(C)ccc21`, the activation was 26.1% (active).

In the case of `Cc1cc(O)ccc1-c1cc(C(=O)NCc2cc(C(F)(F)F)cc(C(F)(F)F)c2)[nH]n1`, the activation was 16.9% (active).

On to `O=C1C(=O)N(CC2COc3ccccc3O2)c2ccccc21` (configuration not stated), for which the activation is 39.1% (active).

As for `CC1Cc2ccccc2N1CC(=O)Nc1ccc2c(c1)OC(F)(F)O2` (configuration not stated), the activation is -7.22% (inactive).

In the case of `Nc1ccc2nc3c(=O)[nH]c(=S)[nH]c3nc2c1`, the activation was 18.4% (active).

As for `CCCCN1CC(COCc2ccccc2)OCCS1(=O)=O` (configuration not stated), the activation is -4.53% (inactive).

As to `Cc1ccc(S(=O)(=O)N2CCN(C(=O)CN3C(=O)NC(C)(c4ccc(Cl)cc4)C3=O)CC2)c(C)c1` (configuration not stated), the activation is -3.67% (inactive).

As to `CCc1nc2ccc(C(=O)Nc3ccc(OC)c(OC)c3)cn2c1N(C)C(=O)c1cccc(OC)c1`, the activation was -2.95% (inactive).

Take `CN(C(=O)CN1C(=O)NC(C)(CCc2ccccc2)C1=O)c1ccccc1` (configuration not stated): the activation was -0.73% (inactive).

Regarding `O=C(Nc1cccc2c1CCCC2)C1CCN(C(=O)NC2CCCCC2)CC1`, the activation was -2.08% (inactive).

With `Cc1nn(C)cc1N1C(=O)c2cccc3c(N)ccc(c23)C1=O`, the activation is 44.5% (active).

Take `CCn1c(COc2c(C)cccc2C)nnc1SCc1nc2ccccc2c(=O)[nH]1`: the activation is -4.55% (inactive).

For the molecule `COc1ccc(C(=O)NC(=O)CSc2nnc(-c3ccco3)n2-c2ccccc2)cc1`, the activation was -3.2% (inactive).

In the case of `CC(NC(=O)Nc1ccccc1)c1ccccc1` (configuration not stated), the activation is -4.05% (inactive).

For `CC(C)(C)OC(=O)N/N=C/c1cn(-c2ccccc2)nc1-c1cccnc1`, the activation was 24% (active).

For `COCCCNc1nc2c(-c3cccc(C)c3)nnn2c2ccc(Cl)cc12`, the activation was -3.36% (inactive).

As to `O=C(Cn1cnc2ccccc2c1=O)NCC1COc2ccccc2O1` (configuration not stated), the activation was -0.06% (inactive).

For the molecule `COc1cc(OC)c(N2CC(C(=O)Nc3cc(Cl)ccc3N3CCOCC3)CC2=O)cc1Cl` (configuration not stated), the activation was -5.02% (inactive).

For `COc1ccc(CCCc2nnc(SCc3nc4ccccc4c(=O)[nH]3)n2C)cc1`, the activation was -15.5% (inactive).

As for `COc1ccc(C(=O)NC(=S)NNC(=O)c2c(-c3ccccc3)noc2C)cc1`, the activation was 44.6% (active).

In the case of `CN(C(=O)CN(CCO)CC(=O)N(C)C(C)(C)Cc1ccccc1)C(C)(C)Cc1ccccc1`, the activation is 27.2% (active).

With `CC(=O)C[C@@H](O)CC(=O)[C@H]1OC(=O)CCCCCCc2ccccc21`, the activation is 10.4% (inactive).

Take `COC(=O)c1cc(NS(=O)(=O)c2ccc3c(c2)c(=O)n(C)c(=O)n3C)cc(C(=O)OC)c1`: the activation was -0.41% (inactive).

In the case of `COc1ccc(NC(=O)C2(C)Cc3c(-c4cccc(NC(C)=O)c4)ccnc3O2)cc1` (configuration not stated), the activation is -1.09% (inactive).

Regarding `O=C(OCCN=C1NS(=O)(=O)c2ccccc21)c1cccc([N+](=O)[O-])c1`, the activation was -1.9% (inactive).

For the molecule `CCOC(=O)[C@H]1[C@H]2COc3cc(OC)ccc3[C@@H]2N2C(=O)N(c3ccc(Br)cc3)C(=O)[C@@]12C`, the activation is -5.08% (inactive).

In the case of `O=C(c1ccc(CS(=O)(=O)c2ccccc2)o1)N1CCN(c2ccccc2)CC1`, the activation was -1.41% (inactive).

On to `CN(CC(=O)NCCc1ccc(S(N)(=O)=O)cc1)CC(=O)Nc1ccc(Cl)cc1`, for which the activation is -1.41% (inactive).

Take `Cc1ccc(NS(=O)(=O)c2ccc3c(c2)NC(=O)CO3)cc1`: the activation is 2.14% (inactive).

On to `COc1ccc(C)cc1-n1nnnc1SCc1nc2ccccc2c(=O)[nH]1`, for which the activation was 16.2% (active).

In the case of `O=C(CSc1nnc2c(n1)[nH]c1ccccc12)NC1CCCCC1`, the activation is -3.41% (inactive).

Take `CCOC(=O)C1(Cc2cccc(OC)c2)CCCN(S(=O)(=O)c2cccnc2)C1` (configuration not stated): the activation is -1.49% (inactive).

As for `CCc1nc2ccc(C(=O)Nc3cccc(OC)c3)cn2c1N(CCC(C)C)CCN(C)C`, the activation was 29.4% (active).

On to `CC1(C)CCc2nc(SCc3ccccc3)c(C#N)cc2C1`, for which the activation was -1.01% (inactive).

As to `COc1ccc(OC)c(NC(=O)c2cc(-c3cc(F)ccc3OCC3CCCO3)n[nH]2)c1` (configuration not stated), the activation is -6.22% (inactive).

For `CC(C)C[C@H]1CN=C(Nc2ccccc2)N1CC1CCCCC1`, the activation was -8.04% (inactive).

As to `O=C(NN1CCOCC1)c1cccc(F)c1`, the activation is -3.15% (inactive).

On to `Nc1c(C(=O)c2cccs2)sc2nsc(SCCN3CCCCC3)c12`, for which the activation was 40.6% (active).

As to `O[C@H]1C[C@H](c2ccc(Cl)cc2)N(Cc2cccs2)C[C@@H]1n1cc(C2CC2)nn1`, the activation was 1.89% (inactive).

On to `CC(=NNC(=O)c1ccncc1)c1ccc(Cl)c(Cl)c1`, for which the activation is -2.06% (inactive).

On to `Cc1ccc(NC2=C(Cl)C(=O)OC2OC(=O)c2ccccc2C)cc1` (configuration not stated), for which the activation was -9.26% (inactive).

Turning to `COc1ccc(CCC(=O)OCC(=O)Nc2ccc(C)c(S(=O)(=O)N(C)C)c2)cc1`, the activation was -1.39% (inactive).

On to `CCCc1nc2c(c(=O)c3ccccc3n2C)c(=O)n1C1CCCCCC1`, for which the activation was 55.4% (active).

For the molecule `Cc1[nH]c2ccccc2c1C(=O)COC(=O)c1c(-c2ccccc2)noc1C`, the activation was -5.12% (inactive).

Consider `CC(=O)Nc1cccc(C(=O)OCC(=O)c2ccc3c(c2)OCO3)c1`, for which the activation was 6.09% (inactive).

Consider `Cc1nc(C(F)(F)F)ccc1C(=O)N1CCC1(C)C(=O)NS(=O)(=O)c1ccccc1Cl` (configuration not stated), for which the activation is -0.92% (inactive).

`Cc1ccc(Cn2c(C)c3cnn(CC(=O)NCc4ccccn4)c(=O)c3c2C)cc1`: the activation was 8.5% (inactive).

Consider `CCOc1ccc(NC(=O)CC(Cc2ccc(Cl)cc2)C(=O)O)cc1` (configuration not stated), for which the activation is -7.97% (inactive).

As to `Cc1cc(C)c(S(=O)(=O)N2CCC(C(=O)OCc3c(C)noc3C)CC2)c(C)c1`, the activation is -3.3% (inactive).
